Hits are enriched below; roughly 3.4% of the tested compounds scored in any of these assays.
HTT ATP protect: Huntington cell model cytoprotection by ATP luminescence | PC12 HTT-Q103 induced, cytoprotection, ATP luminescence, 40 h | Potency, µM (doses to about 56.4 µM), without a hit: cytoprotection (ATP increase), most hits filed as activators | 230,000 tested, 0.14% active | AID 1471; also: potency is read from the fitted curve at half-maximal effect; % of control where 0% means no effect; nearly all actives have a fitted effect of over 45% in size
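Compounds were screened for protection of PC12 cells against cell death after tebufenozide induction (100 nM final) of mutant Huntingtin exon 1 (Q103) fused to GFP.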
IMPase Li inh: cell-permeable IMPase inhibitors with lithium potentiation. CHO-M1 cells, IP1 TR-FRET (IP-One), carbachol + lithium. Potency, µM (titrated, usually from 59.4 µM), without a hit: at the top dose activity, negative = IMPase inhibition, usual class: inhibitors. 210,000 tested, 0.35% active. AID 1457;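 also: IP1 builds up when IMPase is blocked and the TR-FRET signal falls; potency is read from the fitted curve at half-maximal effect; plate controls were basal vehicle for no effect and high inhibitor control for full effect; nearly all actives have a fitted effect of over 50% in size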
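CHO cells stably expressing M1 receptor (2000/well) were cultured 16–30 h, then exposed to compounds with a small lithium addition for 30 min at 37C. IP1 was measured by TR-FRET competition; AC50 from Hill fits.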
PNC inhibitor: blocks assembly of the perinucleolar compartment. PC3M PTB-GFP, PNC prevalence imaging, 16 h; hits give low values. activity change (PNC), negative = inhibition, % at 10 µM. 140,000 tested, 3.1% active;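 active = readout at or below -70, meaning at least 70% loss of cells showing the perinucleolar compartment, a nuclear body marking cancer cells; inconclusive = readout between -30 and a set limit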;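 also: plate controls were DMSO wells for no effect and camptothecin positive control wells for full effect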
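Compounds are pinned in duplicate onto adhered PC3M cells stably expressing GFP-tagged PTB and incubated 16 h at 37 C. Cells are then fixed, nuclei stained with Hoechst, and PNC-positive cells counted.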
IMPase cell inh: membrane-permeable compound that blocks inositol monophosphatase; P97697; CHO-M1 cells, IP1 accumulation, HTRF TR-FRET ratio; inhibition (IP1 accumulation), % at 46.1 µM; 120,000 tested, under 10 active; AID 901; active = well fitted curve in the direction sought with a large enough effect in the signal ratio, not every such curve was filed as active; inconclusive = small, poorly fitted or top-dose-only effect, or a change in a side signal; inactive = no such curve, though single readings can be large or run the other way; the % refers to the signal ratio;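 also: cells stimulated with carbachol in lithium chloride buffer; plate controls were DMSO basal wells for no effect and reference inhibitor wells for full effect; higher means more IMPase inhibition seen as more IP1 and lower FRET ratio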
Target sequence (P97697 whole entry, looked up): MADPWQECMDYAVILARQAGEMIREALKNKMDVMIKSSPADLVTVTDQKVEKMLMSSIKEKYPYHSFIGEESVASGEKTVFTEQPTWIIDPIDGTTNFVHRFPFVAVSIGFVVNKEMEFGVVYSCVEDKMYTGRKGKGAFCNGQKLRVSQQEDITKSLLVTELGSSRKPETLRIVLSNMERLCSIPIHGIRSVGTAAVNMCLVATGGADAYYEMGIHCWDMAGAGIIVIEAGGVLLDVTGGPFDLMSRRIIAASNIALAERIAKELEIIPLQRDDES
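In this qHTS, compounds (final up to 46 uM) act on CHO-M1 cells that are then activated through the M1 receptor with carbachol, in pH 7.4 buffer containing 50 mM LiCl, for 30 min. IP1 accumulation is quantified by the IP-One immunoassay.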
NPSR antagonist: blocks cAMP signaling of the human neuropeptide S receptor; Q6W5P4; CHO-NPSR cells, cAMP TR-FRET, antagonist mode; Potency, µM (titrated, usually from 38.3 µM), for the others: top-dose activity change, negative = inhibition, hits mostly inhibitors; 220,000 tested, 1% active; also: potency is read from the fitted curve at half-maximal effect; % is scaled to controls: 0 for no effect and ±100 for the full control effect; nearly all actives have a fitted effect of over 50% in size
HTT aggregate: inhibitors of mutant huntingtin aggregate formation in PC12 cells | Potency, µM (titrated, usually from 46.1 µM), for inactives: top-dose activity change, negative = inhibition, actives largely listed as inhibitors | PC12 HttQ103-GFP aggregates, Acumen cytometry, 40 h | 220,000 tested, 1.1% active; also: potency is read from the fitted curve at half-maximal effect; % is scaled to controls: 0 for no effect and ±100 for the full control effect; nearly all actives have a fitted effect of over 60% in size
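PC12 cells stably carrying ecdysone-inducible HTT exon 1 Q103–GFP were induced with tebufenozide (100 nM final) and treated with library compounds in titration. GFP aggregates in lysates were counted by laser scanning cytometry.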
Starred values were filed as active, the others as inactive; [ ] = dose if it differs, or a comment. Unless noted, calls follow the shape of the dose curve; as a rule, active = well fitted curve in the direction sought with a large enough effect; inconclusive = small, poorly fitted or top-dose-only effect, or another doubt; inactive = no such curve, though single readings can be large; an effect the other way counts as inactive or inconclusive.

Screening CC1CN(S(=O)(=O)c2ccc(C(=O)Nc3nnc(-c4ccccn4)o3)cc2)CC(C)O1 (stereo not drawn) returned HTT ATP protect -22.7%, IMPase Li inh -6.4%, NPSR antagonist 2.1% and HTT aggregate -7.6%.
Screening CCc1ccc(N2C(=O)CN(Cc3cc(OC)c(OC)c(OC)c3)C2=S)cc1 returned HTT ATP protect 7.2%[10 µM], IMPase Li inh 1.1%, PNC inhibitor -81.5*, NPSR antagonist 13.7% and HTT aggregate 3.2%.
For Cc1ccc(N(C)C(=O)c2ccc(CNc3c(N4CCC(C)CC4)c(=O)c3=O)cc2)cc1 the results were HTT ATP protect 1.2%[10 µM], NPSR antagonist -39.7% and HTT aggregate 19.5%[9.22 µM].
Screening CCOC(=O)c1ccc(NC(=O)CSc2nnc(C3CC3)n2C)cc1 returned HTT ATP protect -2.8%[1.9 µM], IMPase Li inh 1.9%, PNC inhibitor -10.6, IMPase cell inh -0.2, NPSR antagonist -19.7%[46.1 µM] and HTT aggregate -15.6%.
For NC(=O)c1cc2cc(Cc3ccccc3Cl)ccc2oc1=O the results were HTT ATP protect -40.6%, IMPase Li inh 8.7%, NPSR antagonist -23.5% and HTT aggregate 16.1%.
Screening O=c1cc(-c2cccc(F)c2)[nH]c2cc(F)ccc12 returned HTT ATP protect -262.3%[96.6 µM] and IMPase Li inh 6.8%.
`Nn1c(COc2ccccc2)nc2ccccc2c1=O` gave HTT ATP protect -28.6%[0.074 µM], IMPase Li inh -7.4%[38.3 µM], PNC inhibitor -88.8*, IMPase cell inh -0.8, NPSR antagonist -3.0%[46.1 µM] and HTT aggregate -24.2%.
O=C(O)CC12CSc3[nH]c(=O)sc3C1c1ccccc1OC2=O (stereo not drawn) was read as HTT ATP protect -0.7%, IMPase Li inh 19.8%[38.3 µM], PNC inhibitor -83.6*, IMPase cell inh 1.0 and NPSR antagonist -11.7%[46.1 µM].
CCOc1cc(S(=O)(=O)N2CCN(Cc3ccccc3)CC2)ccc1Br was read as HTT ATP protect -0.9%[0.074 µM], IMPase Li inh 9.2%[38.3 µM], PNC inhibitor -18.5, IMPase cell inh 4.1, NPSR antagonist -14.6%[46.1 µM] and HTT aggregate 11.2µM*.
For Cc1cc(=O)c2c(O)c3c(O)cc(O)c4c5c(O)cc(O)c6c(O)c7c(=O)cc(C)c8c1c2c(c34)c(c65)c78 the results were HTT ATP protect -96.1% and IMPase Li inh 12.6µM*.
N#CC1=C(N)SC(N)=C(C#N)C1c1ccc(C(F)(F)F)cc1 was read as HTT ATP protect 10.7%[10 µM], IMPase Li inh inconclusive, PNC inhibitor -127.1*, IMPase cell inh -13.3, NPSR antagonist -5.0%[46.1 µM] and HTT aggregate -1.4%.
Screening CCN(CC(=O)N1CCCCCC1)S(=O)(=O)c1ccc(Cl)cc1 returned HTT ATP protect -7.4%, IMPase Li inh 0.8%[38.3 µM], PNC inhibitor -1.3, IMPase cell inh -0.2, NPSR antagonist -6.3%[46.1 µM] and HTT aggregate -5.1%.
`COC(=O)c1ccc(COc2ccc(/C=N/NC(N)=S)cc2)o1` gave HTT ATP protect 13.7%[10 µM], NPSR antagonist 11.5% and HTT aggregate 7.2%[9.22 µM].
For CC(C)(C)N(NC(=O)OCc1ccccc1)C(=O)c1ccccc1Cl the results were IMPase Li inh 3.0%, PNC inhibitor -16.8, NPSR antagonist -0.8% and HTT aggregate -1.7%.
CCC1Oc2ccccc2N(CC(=O)Nc2ccc3c(c2)OCCO3)C1=O (stereo not drawn) was read as HTT ATP protect 12.0%[10 µM], IMPase Li inh 0.4%, PNC inhibitor -94.1*, IMPase cell inh -15.3[1.84 µM], NPSR antagonist 1.6%[46.1 µM] and HTT aggregate -7.9%.
Screening CCCC1(c2ccccc2)NC(=O)N(CC(=O)Nc2sc(-c3ccccc3)cc2C(=O)OCC)C1=O (stereo not drawn) returned HTT ATP protect -50.3%, IMPase Li inh 2.82µM*, PNC inhibitor 19.1, IMPase cell inh inconclusive, NPSR antagonist inconclusive and HTT aggregate inconclusive.
CCCCCC(=O)NC(=S)NNC(=O)CC was read as HTT ATP protect -18.0%, IMPase Li inh 22.9%[38.3 µM], PNC inhibitor -8.6, IMPase cell inh 2.8, NPSR antagonist -15.7%[46.1 µM] and HTT aggregate -20.2%.
For O=C(C1=C(O)C(=O)N(CCCN2CCOCC2)C1c1ccncc1)c1cc2ccccc2o1 (stereo not drawn) the results were HTT ATP protect 16.0%[10 µM], IMPase Li inh -17.8%, PNC inhibitor 14.8, IMPase cell inh -24.6, NPSR antagonist 4.3% and HTT aggregate 23.7%.

Assay outcomes deposited in PubChem BioAssay by National Center for Advancing Translational Sciences (NCATS).
